Source: PubChem BioAssay
Sampled rows, rich in hits. Any-hit rate of the full collection: about 11%.
ALDH1A1 block: blocks purified human ALDH1A1 activity; P00352; Potency, µM (series often up to 75.3 µM), hits mostly inhibitors; 220,000 compounds, 7.3% hits; Purified ALDH1A1, NADH fluorescence, propionaldehyde substrate; AID 1030
Target sequence (P00352 whole entry, looked up): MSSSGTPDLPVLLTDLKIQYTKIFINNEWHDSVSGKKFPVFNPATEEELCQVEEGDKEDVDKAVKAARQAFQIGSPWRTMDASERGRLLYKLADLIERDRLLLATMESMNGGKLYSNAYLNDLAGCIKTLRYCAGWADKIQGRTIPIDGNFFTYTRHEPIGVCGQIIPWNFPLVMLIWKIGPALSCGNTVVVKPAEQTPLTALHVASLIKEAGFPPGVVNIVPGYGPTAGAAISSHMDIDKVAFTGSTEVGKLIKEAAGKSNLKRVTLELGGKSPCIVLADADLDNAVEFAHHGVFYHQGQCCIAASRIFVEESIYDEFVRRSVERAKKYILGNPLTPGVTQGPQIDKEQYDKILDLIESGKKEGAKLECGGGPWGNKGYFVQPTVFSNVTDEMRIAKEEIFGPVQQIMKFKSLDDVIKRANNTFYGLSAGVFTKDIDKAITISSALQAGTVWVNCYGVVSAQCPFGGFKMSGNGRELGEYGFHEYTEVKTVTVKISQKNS
PNC assembly inh: blocks assembly of the perinucleolar compartment | PC3M PTB-GFP, PNC prevalence imaging, 16 h; active compounds read low | activity change (PNC), negative = inhibition, % at 10 µM | 140,000 compounds, 3.1% hits | AID 2417;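 active means readout at or below -70, meaning at least 70% loss of cells showing the perinucleolar compartment, a nuclear body marking cancer cells; inconclusive means readout between -30 and a set limit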
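PC3M cells stably expressing PTB-GFP, 750–1000 cells/well, treated 16 h at 37 °C with compound (23 nl of library stock), in duplicate. After paraformaldehyde fixation and Hoechst stain, imaged at 20x; PNC prevalence scored by image analysis.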
IMPase Li inh: IMPase inhibition in cells with lithium potentiation | Potency, µM (titrated, usually from 59.4 µM), hits mostly inhibitors | AID 1457 | 210,000 compounds, 0.35% hits | CHO-M1 cells, IP1 TR-FRET (IP-One), carbachol + lithium; active means well fitted curve in the direction sought with a large enough effect; inconclusive means small, poorly fitted or top-dose-only effect, or another doubt; inactive means no such curve, though single readings can be large; an effect the other way counts as inactive or inconclusive;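 further: IP1 builds up when IMPase is blocked and the TR-FRET signal falls; nearly all actives have a fitted effect of over 50% in size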
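Readout is a homogeneous TR-FRET IP1 immunoassay (Ex 320, Em 665 and 620), where raised cytosolic IP1 lowers signal. Cells were CHO-M1 treated 30 min at 37C with test compounds plus a little lithium; AC50 values came from Hill-equation fitting.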
HPGD block: HPGD (human) dehydrogenase inhibition; AID 894; P15428; purified HPGD, NADH fluorescence kinetic, PGE2 substrate; 150,000 compounds, 4.3% hits; Potency, µM, usual class: inhibitors
Target sequence (P15428 whole entry, looked up): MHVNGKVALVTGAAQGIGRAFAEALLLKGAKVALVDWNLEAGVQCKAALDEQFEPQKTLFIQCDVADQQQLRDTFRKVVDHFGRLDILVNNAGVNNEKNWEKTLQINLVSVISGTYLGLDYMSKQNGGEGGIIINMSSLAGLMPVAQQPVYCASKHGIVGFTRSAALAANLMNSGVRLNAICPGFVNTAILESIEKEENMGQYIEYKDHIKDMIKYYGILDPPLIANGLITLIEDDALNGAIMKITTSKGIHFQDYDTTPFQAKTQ
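NADH formation kinetics: reaction with 30 uM PGE2 and 1 mM NAD+ (final), 20 nM enzyme, Tris-HCl pH 8 with Tween 20, after 15 min compound preincubation at room temperature. Fluorescence change, last versus first of five reads.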
IMPase inh: membrane-permeable compound that blocks inositol monophosphatase. CHO-M1 cells, IP1 accumulation, HTRF TR-FRET ratio. 120,000 tested, under 10 active. inhibition (IP1 accumulation), % at 46.1 µM. P97697; active means well fitted curve in the direction sought with a large enough effect in the signal ratio, not every such curve was filed as active; inconclusive means small, poorly fitted or top-dose-only effect, or a change in a side signal; inactive means no such curve, though single readings can be large or run the other way; the % refers to the signal ratio;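 further: cells stimulated with carbachol in lithium chloride buffer; higher means more IMPase inhibition seen as more IP1 and lower FRET ratio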
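The IP-One HTRF competitive assay in carbachol-stimulated CHO-M1 cells quantifies cellular IP1. Compounds spanned up to 46 uM final, and activity is expressed as AC50 from concentration-response fits of the ratio and donor data.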
12-hLO inh: 12-hLO (ALOX12) enzyme inhibition; P18054; purified 12-hLO, xylenol orange hydroperoxide absorbance; Potency, µM (highest dose often 57.1 µM), most hits filed as inhibitors; 150,000 compounds, 0.12% hits; active means well fitted curve in the direction sought with a large enough effect; inconclusive means small, poorly fitted or top-dose-only effect, or another doubt; inactive means no such curve, though single readings can be large; an effect the other way counts as inactive or inconclusive; further: nearly all actives have a fitted effect of over 55% in size
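Hydroperoxide formation by human 12-lipoxygenase from 40 uM arachidonic acid was followed colorimetrically via ferric-xylenol orange complex, using the 573/405 nm absorbance ratio. Enzyme concentration was 150 nM, with 30 min reaction at room temperature.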
A number is an active result; . = inactive; ? = inconclusive; / = no result shown; [ ] = dose if it differs, or a comment. Unless noted, the call rests on the fitted dose curve; in most records, active means well fitted inhibition curve with a large enough effect (not every such curve was filed as active); inconclusive means small, poorly fitted or top-dose-only effect, or another doubt; inactive means no such curve, though single readings can be large or run the other way.

SMILES	ALDH1A1 block	PNC assembly inh	IMPase Li inh	HPGD block	IMPase inh	12-hLO inh
CCC[C@@H]1C[C@@]1(CCC)[C@@H](NC(=O)Oc1ccccc1)c1ccc(C(=O)OC)cc1	.	/	.	.	/	.
O=S(=O)(c1cnc(Cl)c(Br)c1)N1CCN(c2ncccn2)CC1	0.355µM	/	/	/	/	/
COc1ccc(C)cc1Nc1nc2cc(Cl)c(Cl)cc2nc1-n1nc(C)cc1C	/	/	/	/	.	/
CN(Cc1ccco1)c1cc(-c2ccoc2)ncn1	25µM	/	.	/	/	/
CCCc1nnc(-c2cc(OC)c(OC)c(OC)c2)o1	?	-90.9	.	.	/	.
CS(=O)(=O)N1CCC2(CCN(c3ccccn3)CC2)CC1	?	/	.	.	/	.
CCc1nnc(NS(=O)(=O)c2ccc(NC(=S)NC(=O)/C=C/c3ccccc3)cc2)s1	?	.	.	?	.	?
N#Cc1c(-c2ccccc2)no[n+]1[O-]	5µM	/	.	.	.	.
CC(=O)OC(C(=O)c1ccccc1)c1ccccc1 (configuration not stated)	22µM	/	.	.	/	.
CSCC[C@H](NC(=O)[C@H](Cc1ccccc1)NC[C@@H](NC[C@@H](N)CS)C(C)C)C(=O)O	.	/	.	/	/	/
C[N+]1(CCC(=O)c2ccco2)CC2CCC(CC2)C1 (configuration not stated)	.[13.5 µM]	/	.	.	/	.[11.4 µM]
CCCCCCCCC	.	/	.	.	/	.
O=C(C1CCCN(Cc2ccccc2Br)C1)N1CCCCC1 (configuration not stated)	.	.	.	25.1µM	?	.
C=CCNC(=O)COc1cc(C)cc(C)c1C	.	/	.	/	/	/
CCCn1nnnc1NC(=O)CSc1ccc(Cl)cc1	.	.	.	15.8µM	.	.
CC1(C)C(c2ccccc2)=[N+]([O-])CN1O	7.9µM	.	?	.	.	.
N=C1C(c2nc3ccccc3s2)=C(O)CN1c1ccccc1	.	/	?	/	/	/
CCOCC(=O)Nc1cccc(Br)c1	20µM	.	.	25µM	.	.
COc1ccc(-c2nc3cnc(N4CCN(C)CC4)nc3n(-c3ccc(OC)cc3)c2=O)cc1	?	/	.	/	/	/
CCOC(=O)c1c(C)oc2ccc(OCC(N)=O)cc12	.	?	.	.	.	.
CC(C)=CCC1=C(O)c2ccccc2C(=O)C1=O	?	/	.	.	/	.
N#C/C(=C\c1ccc(O)c(O)c1)C(=O)Nc1ccccc1	?	/	.	?	.	?
O[C@@H](c1ccccc1)C1CCN(CCc2ccccc2)CC1	.	/	.	.	.	.
O=C(c1cnccn1)N1CCC2(CCCN(c3ccccn3)C2)CC1	.	/	.	.	/	.
O=C(NCc1ccco1)c1nc2c(nnn2Cc2cccc(Cl)c2)c(=O)[nH]1	28.2µM	.	.	0.355µM	.	.
SMILES	ALDH1A1 block	PNC assembly inh	IMPase Li inh	HPGD block	IMPase inh	12-hLO inh
CCOC(=O)NC(CC(=O)O)c1ccc(OC)cc1 (configuration not stated)	.	-100.0	.	.	.	.
N#Cc1cccc(NC(=O)N2CC[C@@]3(CCCN(C(=O)c4cnccn4)C3)C2)c1	?	/	.	.	/	.
C/C(N)=C(/C#N)C(=O)CSc1nnc(Nc2ccccc2C)s1	?	.	.	28µM	.	.
O=S(=O)(c1ccc(NC(=S)Nc2ccc3c(c2)OCO3)cc1)N1CCOCC1	22µM	.	.	?	/	.
Cc1ccc(C)c(N2CCN(C(c3ccncc3)c3nnnn3Cc3ccccc3)CC2)c1 (configuration not stated)	13µM	.	.	?	.	.
CCc1ccc(C(=O)COC(=O)c2ccc(-c3nnc(-c4ccccc4)o3)cc2)cc1	.	.	3.5µM	.	.	.
c1ccc2c(c1)oc1c(NCCN3CCOCC3)ncnc12	.	?	.	.	.	.
CCCc1ccc(OC(=O)c2ccc(O)cc2Cl)cc1	.	/	.	/	/	/
COc1cc(C2C(C(=O)c3ccc(C)o3)=C(O)C(=O)N2c2cc(C)on2)cc(OC)c1OC (configuration not stated)	?	.	.	.	.	.
S=c1nc(-c2cc(Cl)cc(Cl)c2)[nH][nH]1	11.2µM	/	/	/	/	/
COc1ccc(C(=O)c2cc([N+](=O)[O-])ccc2N2CCOCC2)cc1	.	-83.6	.	.	/	.
N=c1c2c(n(Cc3ccc(Br)cc3)c3c1CCC3)CCCC2	.	-123.3	.	.	/	.
COC(=O)c1ccccc1NC(=O)COc1ccccc1[N+](=O)[O-]	?	/	.	/	/	/
COc1ccc(-c2nsc(SCC(=O)Nc3cc(C)on3)n2)cc1	28µM	?	.	25µM	.	.
N#Cc1cc(-c2ccccc2)cnc1Cl	3.5µM	.	.	.	.[1.84 µM]	.
CC(=O)NC1C(=O)N(CCc2ccccc2)c2ccccc21 (configuration not stated)	?	.	.	.	.	.
N#C/C(=C\c1cccn1-c1ccccc1)C(=O)NC1CCCCC1	7.08µM	.	.	.	.	.
CC(C)C1OC(c2cccc(NC(=O)c3cccs3)c2)OCC1(C)C (configuration not stated)	.	/	?	/	/	/
CCCCCOP(=O)(c1ccccc1)c1ccccc1	.	-108	.	.	/	.
Cn1c(=O)[nH]c(=O)c2c1nc(SCC(=O)O)n2CCc1ccccc1	6.3µM	?	.	13µM	.	?
CCOC(=O)CSc1nc2sc3c(c2c(=O)n1Cc1ccccc1)CCC(C(C)(C)C)C3 (configuration not stated)	/	/	/	/	.	/
N#Cc1ccc(CS(=O)(=O)c2nnnn2-c2ccccc2)cc1	0.79µM	/	.	.	/	/
COCCOC(=O)c1c(C)oc2c1cc(NS(=O)(=O)c1ccc(Cl)c(C)c1)c1ccccc12	/	/	/	/	.	/
S=C(NCc1ccccc1)NCc1ccccc1	?	.	.	14µM	.	?
COCOc1ccc(OC)cc1C(=O)/C=C/c1ccc(OC)c(Br)c1	.	/	.	.	/	/
COC(=O)c1ccc(C(NC(=O)OCc2ccccc2)/C(=C/[C@@H](C)C(=O)NC2CCCCC2)c2cccnc2)cc1 (some centres not stated)	.	/	.	.	/	.
C=Cc1c(C)c2cc3nc(cc4[nH]c(cc5nc(cc1[nH]2)C(C)=C5CCC(=O)O)c(CCC(=O)OC)c4C)[C@@]1(C)C3=CC=C(C(=O)OC)[C@H]1C(=O)OC (tested in a mixture with another compound)	.	/	.	.	.	.
O=c1c2ccccc2cnn1Cc1n[nH]c(=S)n1-c1cc(Cl)cc(Cl)c1	.	?	.	.	/	.
COc1cccc(NC(=O)CN2CCN(c3ccccc3F)CC2)c1	10µM	?	.	.	.	.
